Z-score and composite z-score data for four molecules are collected here from PubChem BioAssay.

Activity calls are given as the source filed them.

Experiment [1] is described as follows: optical density shifts of acrAB sulA E. coli – strain DRC41, OD650, 48 h, E. coli filamentation inducer project, primary screen (AID 1152).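 Further: E. coli MC1000 strain DRC41 lacking acrAB efflux pump and sulA.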 The note with it: higher = more signal, called active from +8 up or from −8 down.
The nature of experiment [2]: probe aLefty1 binding on compound microarray – biochemical, small-molecule microarray, 635/667 nm fluorescence, primary screen (AID 1153).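 Further: score merges spot fluorescence with signal-to-noise ratio from the scanned slide images.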 The following applies: higher = more signal.
A short description of experiment [3]: plasmodial surface anion channel blockers, osmotic lysis – cell-based, P. falciparum Indochina, OD700, 1 h, primary screen (AID 1154). The note with it: P. falciparum Indochina infected RBC osmotic lysis, higher = more signal, called active from +8 up or from −8 down.
Experiment [4] in a line: plasmodial surface anion channel blockers, osmotic lysis – cell-based, P. falciparum Indochina, OD700, 2 h, primary screen (AID 1155).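 Further: lysis reports solute entry through the parasite surface anion channel PSAC.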 The following applies: P. falciparum Indochina infected erythrocytes, higher = more signal, called active from +8 up or from −8 down.
The nature of experiment [5]: changes in parasitized red cell lysis, either direction – P. falciparum Indochina, OD700, 3 h, PSAC antagonist project, primary screen (AID 1156). The note with it: P. falciparum-infected erythrocytes, osmotic lysis, higher = more signal, called active from +8 up or from −8 down.
Experiment [6] can be described thus: plasmodial surface anion channel blockers, osmotic lysis – cell-based, P. falciparum Indochina, OD700, 18 h, primary screen (AID 1157). The note with it: P. falciparum Indochina infected erythrocytes, osmotic lysis OD700, 18 h; higher = more signal, called active from +8 up or from −8 down.
Experiment [7] can be described thus: S6 kinase pathway phospho-S6 level changes – cell-based, A549, cytoblot, luminescence, serum-stimulated, primary screen (AID 1158).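 Further: serum-stimulated A549 lung adenocarcinoma cells; signal is phosphorylated S6 detected by cytoblot immunostaining with HRP secondary.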 The note with it: 5 h, higher = more signal.
For experiment [8], the target named is NADPH oxidase 2 (Homo sapiens) (UniProt P04839). The experiment can be described thus: compounds shifting NOX2 Amplex Red fluorescence – cell-based, HEK293-NOX2, PMA-stimulated, NOX inhibitor project, primary screen (AID 1159). Further: test concentration not given here. The note with it: 45 min, higher = more signal, called active from +8 up or from −8 down.
Chain of NADPH oxidase 2 (Homo sapiens) (P04839 whole entry, looked up): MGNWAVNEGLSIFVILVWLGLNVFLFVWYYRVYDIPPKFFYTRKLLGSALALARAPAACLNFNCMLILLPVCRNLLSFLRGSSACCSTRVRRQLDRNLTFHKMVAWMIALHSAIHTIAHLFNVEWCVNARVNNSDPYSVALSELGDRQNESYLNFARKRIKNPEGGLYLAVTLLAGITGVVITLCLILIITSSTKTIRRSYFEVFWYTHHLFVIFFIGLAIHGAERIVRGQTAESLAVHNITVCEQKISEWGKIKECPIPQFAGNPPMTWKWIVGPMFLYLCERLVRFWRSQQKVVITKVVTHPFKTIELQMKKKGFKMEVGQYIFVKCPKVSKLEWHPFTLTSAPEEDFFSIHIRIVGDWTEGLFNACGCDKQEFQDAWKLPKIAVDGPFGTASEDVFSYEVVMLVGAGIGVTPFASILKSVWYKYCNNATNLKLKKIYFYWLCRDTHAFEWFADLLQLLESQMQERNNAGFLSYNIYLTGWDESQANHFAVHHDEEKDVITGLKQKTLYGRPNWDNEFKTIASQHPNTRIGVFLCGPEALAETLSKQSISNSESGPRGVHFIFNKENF
In experiment [9] the target is NADPH oxidase 4 (Homo sapiens) (UniProt Q9NPH5). The experiment can be described thus: compounds shifting NOX4 Amplex Red fluorescence – cell-based, HEK293-NOX4, tetracycline-induced, NOX inhibitor project, primary screen (AID 1160). The following applies: HEK293-NOX4, Amplex Red H2O2 fluorescence, 45 min; higher = more signal, called active from +8 up or from −8 down.
Chain of NADPH oxidase 4 (Homo sapiens) (Q9NPH5 whole entry, looked up): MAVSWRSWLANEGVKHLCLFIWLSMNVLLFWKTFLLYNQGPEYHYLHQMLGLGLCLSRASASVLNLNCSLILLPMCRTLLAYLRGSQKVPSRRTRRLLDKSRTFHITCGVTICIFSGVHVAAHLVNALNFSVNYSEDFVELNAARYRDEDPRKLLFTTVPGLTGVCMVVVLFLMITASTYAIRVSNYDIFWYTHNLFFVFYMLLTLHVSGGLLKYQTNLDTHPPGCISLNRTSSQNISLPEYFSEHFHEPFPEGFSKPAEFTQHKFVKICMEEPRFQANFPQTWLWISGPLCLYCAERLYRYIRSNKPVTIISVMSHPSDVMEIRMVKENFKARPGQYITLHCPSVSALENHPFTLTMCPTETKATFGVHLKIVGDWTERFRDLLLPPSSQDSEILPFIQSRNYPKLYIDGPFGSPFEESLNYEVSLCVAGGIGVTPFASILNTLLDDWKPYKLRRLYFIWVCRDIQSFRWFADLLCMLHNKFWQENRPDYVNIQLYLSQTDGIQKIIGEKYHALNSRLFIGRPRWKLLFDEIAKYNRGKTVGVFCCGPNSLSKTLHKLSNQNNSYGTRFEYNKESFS

Experiment [10] has as its target NADPH oxidase 5 (Homo sapiens) (UniProt Q96PH1). The experiment can be described thus: compounds shifting NOX5 Amplex Red fluorescence – cell-based, HEK293-NOX5, NOX inhibitor project, primary screen (AID 1161). The note with it: HEK293-NOX5, ionomycin, 45 min, higher = more signal.
Experiment [11] can be described thus: compound effects on lung adenocarcinoma cell viability – A549, calcein-AM fluorescence, 48 h, basal, profiling panel (AID 1162). Further: test concentration not given here. The following applies: higher = more signal.
The nature of experiment [12]: compound effects on differentiated 3T3-L1 adipocyte viability – cell-based, 3T3-L1 adipocytes, calcein-AM fluorescence, 48 h, basal, profiling panel (AID 1163). Further: test concentration not given here. The note with it: 3T3-L1 adipocytes viability, higher = more signal.
Experiment [13] is described as follows: compound effects on hepatocellular carcinoma cell viability – HepG2, calcein-AM fluorescence, 48 h, basal, profiling panel (AID 1164). Further: test concentration not given here. The following applies: higher = more signal.
The nature of experiment [14]: compound effects on multiple myeloma cell viability – MM1S, calcein-AM fluorescence, 48 h, basal, profiling panel (AID 1165).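 Further: viability of MM1S multiple myeloma cells under basal unstimulated conditions; test concentration not given here.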 The note with it: higher = more signal.
A short description of experiment [15]: calcein-AM signal in unstimulated myeloma cells – cell-based, calcein-AM fluorescence, 48 h, PK04 Diversity Set, profiling panel (AID 1166).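 Further: cells grown under basal conditions without added stimulus; test concentration not given here.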 The following applies: RPMI8226 myeloma viability, higher = more signal.
Experiment [16] can be described thus: JC-1 mitochondrial signal, unstimulated HepG2 cells – cell-based, JC-1 fluorescence, 24 h, 100 nL compound, profiling panel (AID 1167). Further: test concentration not given here. The note with it: HepG2 mitochondrial potential, higher = more signal.
Experiment [17] in a line: JC-1 mitochondrial signal, unstimulated adipocytes – cell-based, JC-1 fluorescence, 3T3-L1 adipocytes, 24 h, 100 nL compound, profiling panel (AID 1168). Further: test concentration not given here. The note with it: JC-1 mitochondrial fluorescence, higher = more signal, called active from +8 up or from −8 down.
The nature of experiment [18]: JC-1 mitochondrial signal, unstimulated myeloma cells – cell-based, JC-1 fluorescence, RPMI8226, 24 h, 100 nL compound, profiling panel (AID 1169). Further: test concentration not given here. The note with it: JC-1 mitochondrial potential fluorescence, higher = more signal.
A short description of experiment [19]: JC-1 mitochondrial signal, unstimulated MM1S myeloma – cell-based, JC-1 fluorescence, 24 h, 100 nL compound, profiling panel (AID 1170). Further: test concentration not given here. The following applies: MM1S mitochondrial potential, higher = more signal.
A short description of experiment [20]: resazurin metabolic signal in A549 cells – cell-based, resazurin fluorescence, 24 h, PK04 Diversity Set, profiling panel (AID 1171). Further: test concentration not given here. The note with it: A549 viability, higher = more signal, called active from +8 up or from −8 down. A general note: Alamar Blue is a resazurin reagent that responds to reducing activity.

Chain of NADPH oxidase 5 (Homo sapiens) (Q96PH1 whole entry, looked up): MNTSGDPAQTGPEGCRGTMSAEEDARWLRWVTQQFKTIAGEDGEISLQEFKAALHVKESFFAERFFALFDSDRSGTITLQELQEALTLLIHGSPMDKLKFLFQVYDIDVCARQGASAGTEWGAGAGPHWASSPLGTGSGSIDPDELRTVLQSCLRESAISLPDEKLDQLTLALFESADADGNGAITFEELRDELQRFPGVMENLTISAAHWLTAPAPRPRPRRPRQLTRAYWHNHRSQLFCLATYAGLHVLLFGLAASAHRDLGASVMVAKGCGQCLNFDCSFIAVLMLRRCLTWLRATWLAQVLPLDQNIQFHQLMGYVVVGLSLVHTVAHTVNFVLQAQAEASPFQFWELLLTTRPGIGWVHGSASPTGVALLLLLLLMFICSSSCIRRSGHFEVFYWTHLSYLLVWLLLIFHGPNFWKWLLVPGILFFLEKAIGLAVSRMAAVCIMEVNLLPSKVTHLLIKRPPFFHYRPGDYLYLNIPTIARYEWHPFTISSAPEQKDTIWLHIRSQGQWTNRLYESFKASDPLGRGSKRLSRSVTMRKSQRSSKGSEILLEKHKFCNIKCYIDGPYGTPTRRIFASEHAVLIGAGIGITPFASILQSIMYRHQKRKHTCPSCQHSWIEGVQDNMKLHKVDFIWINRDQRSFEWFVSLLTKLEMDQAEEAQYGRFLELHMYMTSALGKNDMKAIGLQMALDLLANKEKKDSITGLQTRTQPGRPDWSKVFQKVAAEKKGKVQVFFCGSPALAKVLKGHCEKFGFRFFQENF

Turning to `C#CCCCON=C1[C@H]2CCn3c(=O)n(-c4ccccc4)c(=O)n3[C@H]2[C@H](O)[C@@H]2O[C@H]12`, the z-score in [1] was 0.555 (inactive); in experiment [3], 0.116 (inactive); in experiment [4] it was -1.22 (inactive); in [5], 0.43 (inactive); in experiment [6], -2.27 (inactive); in experiment [7] it was 3.11. Also, the z-score in [8] was -0.858 (inactive); in experiment [9] it was 0.137 (inactive); in experiment [10] it was 0.607; in experiment [11] it was -0.212; in [12], 0.356; in experiment [13], 1.09. The z-score in experiment [14] is 0.0128; in experiment [15], -0.352; in experiment [16], 0.85; in [17], 0.182 (inactive); in experiment [18], 1.03; in experiment [19] it was -0.61. Further, the z-score in [20] is -1.39 (inactive). In experiment [2], this molecule showed a composite z-score of -0.19.

For the molecule `O=C1[C@H]2[C@H]3[C@H](O)[C@H](O)CC(=NOC[C@@H](O)COCc4ccco4)[C@H]3CC[C@H]2C(=O)N1Cc1ccccc1`, the z-score in experiment [1] was 0.0413 (inactive); in [3] it was 0.376 (inactive); in [4] it was -0.599 (inactive); in [5], -0.409 (inactive); in experiment [6], -1.53 (inactive); in experiment [7] it was 1.43. Moreover, the z-score in [8] was -0.0116 (inactive); in [9], 0.967 (inactive); in experiment [10], 0.0182; in experiment [11], 0.172; in [12], 0.194; in experiment [13], -1.46. The z-score in experiment [14] was 0.455; in [15], -2.06; in experiment [16] it was 0.176; in experiment [17], -0.161 (inactive); in experiment [18], 0.714; in experiment [19], -0.441. In experiment [20], the z-score is 0.968 (inactive). The composite z-score in experiment [2] was -0.154.

`COC(=O)CC=C[C@@H](C)[C@@H](C=NOCC[C@@H]1C=C[C@H](OC(C)=O)[C@@H](COC(C)=O)O1)NS(=O)(=O)c1ccc(C)cc1`: the z-score in [1] was 0.385 (inactive); in [3], 0.944 (inactive); in [4], 0.107 (inactive); in experiment [5], -0.113 (inactive); in experiment [6], 0.196 (inactive); in experiment [7], -0.879. Further, the z-score was 0.174 (inactive) in experiment [8]; 0.911 (inactive) in [9]; -0.075 in [10]; 0.498 in [11]; 0.037 in experiment [12]; -0.726 in [13]. The z-score is 0.212 in experiment [14]; -0.128 in [15]; -0.716 in [16]; -1.63 (inactive) in experiment [17]; 0.533 in experiment [18]; 0.0173 in experiment [19]. Besides, the z-score in experiment [20] was -0.364 (inactive). In addition, in experiment [2], the composite z-score amounted to 0.212.

As for `COC(=O)NCC=Cc1nc(CCCO)co1`, the z-score in experiment [1] was -0.0186 (inactive); in experiment [3], 0.0325 (inactive); in experiment [4] it was 0.496 (inactive); in experiment [5] it was -0.304 (inactive); in experiment [6], -0.145 (inactive); in experiment [7] it was -0.726. The z-score in [8] is -0.745 (inactive); in experiment [9] it was 0.996 (inactive); in experiment [10], 0.449; in [11], 0.206; in experiment [12], -0.683; in [13], 0.392. Moreover, the z-score in [14] is 0.225; in experiment [15], 0.0204; in experiment [16] it was -0.64; in experiment [17], 0.331 (inactive); in experiment [18], -0.0369; in experiment [19], -0.606. For the same molecule, the z-score in [20] was -0.238 (inactive). In experiment [2], the composite z-score was -0.164.
